# Measurements: PubChem BioAssay AID488841 (Sanford-Burnham Center for Chemical Genomics, 2010)
# Hit rate of the full screen: of about 1,400 compounds, about 380 (27%) were called active. The list shows a part of the results. A number with no mark means an inactive call.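 How the source made its calls: active means mean inhibition above 50% across duplicate retests at 10 µM; inactive means the rest.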
# Test: inhibition of NALP1/ASC/caspase-1 reporter signal in yeast, confirmation, NALP1 inhibitor project, S. cerevisiae, luminescence, single concentration (AID 488841);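 further: plate controls were DMSO in galactose medium for no effect and cells in plain SD medium for full effect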
# Settings: S. cerevisiae NALP1/ASC/Caspase-1 reporter, beta-gal luminescence; at 10 µM; active compounds read high
row,Structure (SMILES),inhibition
1,O=C1C(Cl)=C(N2CCN(c3ccccc3[N+](=O)[O-])CC2)C(=O)c2ccccc21,47.2%
2,Cc1c(-c2ccccc2)[n+](=O)c2c(n1[O-])CCC2,22.1%
3,CNC(=O)C(NC(=O)c1ccccc1)=C(C)C,30.4%
4,O=[N+]([O-])c1ccc(/C=N/NS(=O)(=O)c2ccc(Cl)cc2)o1,36.3%
5,O=C(NC(CO)Cc1ccc([N+](=O)[O-])cc1)C(Cl)Cl (configuration not stated),29.8%
6,COc1ccc(/C=C/C(=O)Nc2ccc3c(c2)CCC3)cc1OC,79.2% (active)
7,Cc1ccc(C(=O)/C=C\C(=O)c2ccc(C)cc2)cc1,51.1% (active)
8,CCCCCCNc1nc(NCc2ccco2)nc(OCC)n1,52.5% (active)
9,COc1ccc2c(c1)CC/C(=C/c1ccco1)C2=O,71.4% (active)
10,Cc1ccc2oc(-c3ccc(NC(=O)c4cccnc4)cc3)nc2c1,44.6%
11,O=C(Nc1cccc(-c2nc3ncccc3o2)c1)c1cc2ccccc2o1,46.4%
12,O=C(NC(Cc1c[nH]c2ccccc12)C(=O)O)/C(=C\c1ccc2c(c1)OCO2)NC(=O)c1ccccc1 (configuration not stated),32.5%
13,CCOC(=O)c1ccc(N2CCOCC2)c(NC(=O)COCC(=O)O)c1,16.1%
14,C/C(=N\NC(=O)c1csc(C)c1C)c1ccc(Cl)s1,40.9%
15,COc1ccccc1C/C(N)=N/OC(=O)c1cccc([N+](=O)[O-])c1C,37.2%
16,Cc1cccc(C)c1NC(=O)CSc1nc2ccccc2c(=O)[nH]1,31.1%
17,CC1=CC2=NC(=O)/C(=C\c3cccn3CCOc3cccc(C)c3)C(=N)N2O1,76.5% (active)
18,CN(C)c1ccc(O)c2c1CC1CC3[C@@H](N(C)C)C(=O)C(C(N)=O)=C(O)[C@]3(O)C(=O)C1=C2O (some centres not stated),28.8%
19,CCSc1nnc(-c2ccncc2)n1Cc1ccccc1,35.8%
20,COC(=O)Nc1nc(C)c(C(=O)c2ccccc2)s1,44.9%
21,O=c1oc2ccccc2nc1/C=C(O)/C=C/c1ccc(F)cc1,33.8%
22,O=[N+]([O-])/C(C(=C(Cl)Cl)N1CCN(Cc2ccccc2)CC1)=C1\NCCN1Cc1ccc(Cl)nc1,35.4%
23,CC(C)c1ccc(CN2CCN(C(=O)CCl)CC2)cc1,39.5%
24,O=C(CCSc1nc2cc(Cl)ccc2o1)N1CCOCC1,24.1%
25,O=[N+]([O-])c1cc(S(=O)(=O)N2CCCCCC2)ccc1F,74.7% (active)
26,Clc1ccc(N2CCN(c3cnc4ccccc4n3)CC2)cc1,37.4%

row,Structure (SMILES),inhibition
1,CN1CCN(C(=S)Nc2ccc(Cl)c(Cl)c2)CC1,24.9%
2,c1ccc(-c2c[nH]c3[n+]2CCCCC3)cc1,26.2%
3,CCOC(=O)c1ccc(N2C(=O)C=CC2=O)cc1,89% (active)
4,COc1ccc(OCC#CCNC(C)(C)C)cc1,33.4%
5,Cc1nc(-c2ccccc2)sc1C(=O)CSc1ccccc1,42%
6,O=C(NN1C(=O)c2cc(Br)ccc2NC1c1cc(Br)cc(Br)c1O)c1ccncc1 (configuration not stated),64.8% (active)
7,CC1(C)CC(=O)c2cc(C(=O)O)c(=O)n(-c3ccccc3)c2C1,32%
8,Cc1cc(Br)ccc1OCCn1ccnc1,43%
9,Cc1ccc(NC(=O)Cn2cccc2)c(C)c1,27.8%
10,C=CCNCCOCCSc1ccc(Cl)cc1,45.3%
11,Cc1ccc(-c2nc3cnccn3c2Nc2c(C)cccc2C)o1,58.9% (active)
12,O=C(CC(O)(C(F)(F)F)C(F)(F)F)Nc1ccc(Cl)c(Cl)c1,98.8% (active)
13,O=C(CCc1nc2ccccc2s1)Nc1ccccc1,77.9% (active)
14,CCOC(=O)c1nn(-c2ccc(C)cc2)cc1C(=O)c1ccccc1,46.5%
15,O=C(Nc1nc(-c2ccncc2)cs1)c1ccc(S(=O)(=O)N2CCOCC2)cc1,28.9%
16,CCOC(=O)c1c(C)n(C)c2ccc(OC)c(NC(=O)CN3CCN(C4CCCCC4)CC3)c12,23.2%
17,CCC(C(=O)OC)n1cnc2scc(-c3ccc(C)c(C)c3)c2c1=O (configuration not stated),98.8% (active)
18,Cc1cccc(/C=C/C(=O)c2ccc(NC3=NCCCS3)cc2)c1,62% (active)
19,CC(C)C(=O)Nc1ccc(Nc2ccccc2)cc1,58.4% (active)
20,Fc1ccc(Nc2nc(Oc3ccccc3F)nc(N3CCCC3)n2)cc1,29.2%
21,CN(c1ccccc1)c1ccc(/C=C/[N+](=O)[O-])cc1,95% (active)
22,CCCCCCCCCCCCCCCC[n+]1cccc2ccccc21,95% (active)
23,Cc1ccc(S(=O)(=O)NC2=NCN(CCOC(=O)c3ccc([N+](=O)[O-])cc3)CN2)cc1,22.2%
24,CCOC(=O)c1cc(-c2ccccc2)n(CC(=O)Nc2ccc(OC)c(OC)c2)c1C,25.8%
25,CCCCN(Cc1ccccc1)C(=O)C1CCN(Cc2sccc2C)CC1,40.8%
26,CCCc1[nH]nc2c1C(c1ccoc1)C(C#N)=C(N)O2 (configuration not stated),37.9%

row,Structure (SMILES),inhibition
1,CCCCCC(=O)Nc1ccc2oc(-c3cccnc3)nc2c1,44.2%
2,CSc1cc(N2CCOCC2)nc(-c2ccccc2Cl)n1,72% (active)
3,Cc1ccc(Nc2cc(C)nc(NCc3ccccc3)n2)cc1,58.3% (active)
4,CCN1c2ccccc2-c2nc3ccccc3n2C1c1cccs1 (configuration not stated),32.9%
5,COc1ccc(N=c2cc(-c3ccc(OC)cc3)oc3ccccc23)cc1,49.6%
6,CCC(=O)Nc1cccc(-c2nc3ccccc3o2)c1,69.3% (active)
7,CCOC(=O)C1(Cc2ccc(OC)cc2)CCN(C(=O)CCc2cnccn2)CC1,25.1%
8,CCOC(=O)NC1(NCc2ccccc2)Oc2ccccc2O1,32.2%
9,O=C(/C=C/c1c[nH]c2ccccc12)c1ccccc1,80.5% (active)
10,O=S(=O)(Nc1ccc(-n2cccc2)cc1)c1ccc(Cl)cc1Cl,52.4% (active)
11,CC(C)C(NC(=O)CN1C(=O)c2ccccc2S1(=O)=O)C(C)C,21.5%
12,Cc1nc(C)c(/C(O)=C/c2nc3ccccc3oc2=O)s1,44.5%
13,O=C(Cn1cccc(C(F)(F)F)c1=O)c1ccc(Cl)cc1,22%
14,NNC(=S)NCc1cccnc1,24.5%
15,CCCCC(=O)Nc1ccc(C(=O)NNC(=S)NC(=O)c2ccco2)cc1,42.2%
16,O=C1C=CC(=O)N1CCCCCCN1C(=O)C=CC1=O,73.3% (active)
17,CC1CCCN(CCOCCSc2ccccc2)C1 (configuration not stated),39.5%
18,C=C(C)COc1ccc2c(CC)cc(=O)oc2c1C,63.1% (active)
19,CCCc1[nH]n(-c2nc3ccccc3s2)c(=O)c1C=NCC(C)C,54.1% (active)
20,COC(=O)c1cccc(NC(=O)/C=C/c2ccc3c(c2)OCO3)c1,60.6% (active)
21,Cc1oc(-c2ccccc2Cl)nc1CSc1nc2c(c(=O)[nH]1)CCC2,31.5%
22,Cc1ccc(C(=O)O)cc1N=Cc1cc(Br)cc(Br)c1O,59% (active)
23,CN1CCC(Oc2ccc(Sc3ccccc3)cc2)CC1,40.1%
24,O=C(O)c1ccc(S(=O)(=O)/N=C2\C=C(Nc3ccccc3F)C(=O)c3ccccc32)cc1,98.8% (active)
25,O=C(CN1C(=O)C2C3C=CC(C3)C2C1=O)NCCc1ccccc1 (configuration not stated),24.9%
26,Cc1cccc(C)c1C(OCCN(C)C)C1CCCCC1 (configuration not stated),37%

row,Structure (SMILES),inhibition
1,CCOc1oc(-c2ccc(OC)cc2)nc1C(F)(F)F,24.1%
2,COC(=O)c1c(N)c(C#N)c2n1CCCCC2,21%
3,O=C(NCCN1C(=O)S/C(=C\c2cccnc2)C1=O)c1cccc(OC(F)F)c1,39.6%
4,Clc1ccc(Cn2c(/C=C/c3ccco3)nc3ccccc32)cc1,29.2%
5,Cc1ccc(NC(=O)/C=C\C(=O)NCC(=O)O)cc1C,30.8%
6,CC(CCc1ccccc1)NC(=O)c1cc2sccc2n1C (configuration not stated),46.2%
7,Cc1ccsc1/C=N/n1c(-c2ccccn2)n[nH]c1=S,37.9%
8,COc1cccc(N2C(=O)C(O)=C(C(C)=O)C2c2ccc(OC)c(OC)c2)c1 (configuration not stated),33.1%
9,COc1ccc(Nc2ccnc(Nc3ccc(OC)cc3)n2)cc1,55% (active)
10,CCOC(=O)N/N=C/c1ccc(N(CC)CC)cc1O,52.4% (active)
11,O=C(N/N=C/c1cccc(F)c1)c1c(O)c2ccccc2[nH]c1=O,31.5%
12,CC[N+]1(CC)CC2=Cc3c(ccc4ccccc34)CC2C1 (configuration not stated),14.5%
13,COc1cc(OC)c(-c2nnc(-c3ccc(OC)c(OC)c3OC)o2)cc1OC,31.9%
14,CCOC(=O)c1cc(-c2ccccc2)n(CCC(=O)N2CCN(c3ccccn3)CC2)c1C,39.2%
15,COc1cc(CNC2CCCCCCC2)cc(Br)c1OCC#N,38.8%
16,CSc1ccc(/C=C/C(=O)c2ccc(O)cc2)cc1,61.5% (active)
17,Clc1ccc(OCCOCCN2CCc3ccccc3C2)c(Cl)c1,52.3% (active)
18,CCOC(=O)C(=O)NNc1ccc(Cl)cc1,40.9%
19,COc1cc(C=O)ccc1Oc1nnnn1-c1ccccc1,35%
20,N#CC1=C(N)Oc2n[nH]c(-c3cccs3)c2C1C1CCCCC1 (configuration not stated),35.7%
21,C=C(C)C1Cc2c(C)nn(-c3ccccn3)c2C1 (configuration not stated),2.3%
22,CC(=O)c1ccc(NC(=O)/C=C/c2ccc(C)cc2)cc1,48.6%
23,Oc1c(Cl)cc(Cl)c(Cl)c1Cc1c(O)c(Cl)cc(Cl)c1Cl,99.9% (active)
24,COC(=O)c1ccc(C(=O)OC)c(NC(=O)CN2CCN(c3ccccc3OC)CC2)c1,38.4%
